Screens (PubChem BioAssay)
An excerpt weighted towards active compounds, which were near 21% of everything screened.
Sm TGR block = inhibitors of Schistosoma mansoni thioredoxin glutathione reductase; Q962Y6; hit rate 3% among 360,000; Potency, µM (doses to about 114 µM), inactives show at the highest dose activity change, negative = inhibition, most hits filed as inhibitors; AID 485364; purified TGR, DTNB reduction, TNB absorbance 405 nm; also: potency is read from the fitted curve at half-maximal effect; % is scaled to controls: 0 for no effect and ±100 for the full control effect; nearly all actives have a fitted effect of over 60% in size
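Kinetic colorimetric format: TGR-catalysed, NADPH-driven DTNB reduction monitored via TNB absorbance. Enzyme dispensed at 20 nM; compound exposure 15 min at room temperature before reaction start.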
Cycloheximide cs = counter-screen for Shiga toxin inhibitors: cycloheximide protein synthesis inhibition; cell reporter, cycloheximide protein synthesis inhibition counterscreen; max response, %; hit rate 12% among 300,000; in the data active = max response mostly above about 13%, no sharp cut-off; inactive = mostly below about 14%; also: read at 38.3 µM for the half of the compounds with a filed dose; 0% is about no effect
Pf growth 96h = P. falciparum growth inhibition at 96 hour, primary screen for plastid delayed-death inhibitors; P. falciparum luciferase reporter growth, 96 h; Potency, µM (doses to about 28.7 µM), inactives show at the top dose activity change, negative = inhibition, usual class: inhibitors; hit rate 6.9% among 320,000; also: potency is read from the fitted curve at half-maximal effect; % is scaled to controls: 0 for no effect and ±100 for the full control effect
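Compounds incubated with erythrocytes infected by luciferase-expressing P. falciparum (2% hematocrit, 0.05% parasitemia final) for 96 hours, 37 C in 5% CO2. Growth inhibition scored as decreased luciferase luminescence.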
Shiga inhibitor = blocks Shiga toxin action in Vero cells; Vero cells, Shiga toxin protein synthesis inhibition reporter; inhibition, % at 38.7 µM; hit rate 9.2% among 290,000; AID 2315; in the data active = inhibition mostly above about 28%, no sharp cut-off; inactive = mostly below about 43%; also: 0% is about no effect
Pf growth 48h = inhibits P. falciparum growth in the first generation, 48 h; AID 504832; P. falciparum luciferase growth in erythrocytes, 48 h; hit rate 5.9% among 310,000; Potency, µM (series often up to 28.7 µM), without a hit: at the top dose activity change, negative = inhibition, usual class: inhibitors; also: potency is read from the fitted curve at half-maximal effect; % is scaled to controls: 0 for no effect and ±100 for the full control effect
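First compound was added to culture medium, then infected red cells at 0.1% parasitemia and 2% hematocrit (final). After incubation at 37 C under 5% CO2, luciferase detection reagent was dispensed and light output recorded.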
NS1 function inh = influenza NS1 inhibition; Potency, µM (doses to about 46.1 µM), for inactives: at the top dose activity, positive = more growth; hit rate 0.4% among 270,000; calls by dose curve; also: potency is read from the fitted curve at half-maximal effect; actives are rising curves; nearly all actives have a fitted effect of over 50% in size
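S. cerevisiae expressing influenza A NS1, grown in glucose, washed, then diluted 1:100 into pH 6.0 -URA galactose medium with 23 nl compound. Growth recovery read as OD600; NS1-free strain serves as control.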
Active calls of the source: *; ? = inconclusive; . = no result given; [ ] = dose if it differs, or a comment. Unless noted, calls follow the shape of the dose curve; as a rule, active = well fitted curve in the direction sought with a large enough effect; inconclusive = small, poorly fitted or top-dose-only effect, or another doubt; inactive = no such curve, though single readings can be large; an effect the other way counts as inactive or inconclusive.

SMILES	Sm TGR block	Cycloheximide cs	Pf growth 96h	Shiga inhibitor	Pf growth 48h	NS1 function inh
COc1ccc(/C=N/NC(=O)c2ccc(NC(C)=O)cc2)cc1COc1ccc(F)cc1F	8%	-6	30%	-6	11%	3%
Cc1nc(N2CCCCC2)c2c(C)c(C(=O)Nc3cccc(C(F)(F)F)c3)sc2n1	17%	7	-30%	17	2.6µM*	.
CC(/C=C/C=C/c1ccccc1)=N/NC(=O)CNc1ccccc1C	5%	-2	?	-12	2%	1%
Cc1ccc2oc3c(c(=O)c2c1)C(c1cccc(O)c1)N(CCCN1CCOCC1)C3=O (stereo unspecified)	1%	.	.	.	.	.
Cc1ccc(NC(=O)CN(C)S(=O)(=O)c2cccc3cccnc23)cc1F	-3%	5	?	-5	?	-17%
Cc1cccc(NC(=O)CN2C(=O)N/C(=C/c3ccc(-c4cccc(C(=O)O)c4C)o3)C2=O)c1	.	27*	22%	45*	38%	1%
CCCCN(CCCC)CCNC(=O)c1cc(-c2cccnc2)nc2ccc(S(=O)(=O)N3CCC(C)CC3)cc12	15%	.	.	.	.	.
O=C(COc1ccc(Br)cc1)N1CCc2ccccc2C1	.	10	?	24	-20%	-49%
Cc1noc2ncnc(Oc3ccc(Cl)cc3Cl)c12	-4%	-3	-32%[5.75 µM]	-6	-5%	-4%
COC(=O)CCC(=O)c1ccc(OC)c(Cl)c1	5%	.	90%	.	33%	.
CC(=O)Nc1ccc(NC(=O)C(=O)c2cn(CC(=O)N3CCCC3)c3ccccc23)cc1	-4%	-1	9%	23	-20%	5%
COc1ccc(N2CCN(C(=O)COC(=O)c3cc(S(=O)(=O)N(C)C)ccc3N3CCCC3)CC2)cc1	6%	.	?	.	10µM*	.
Nc1nonc1-n1nnc(C(=O)N/N=C/c2ccc(OCc3ccccc3F)cc2)c1CNc1ccccc1	-3%	17*	-23%	18	1%	-24%
CCOc1ccc(NS(=O)(=O)N(C)C)cc1	4%	-3	.	-17	7%	12%
N#Cc1ccc(C(=O)NCC2CCCCC2)cc1	11%	11*	4%	51*	43%	-7%
CN(CC(=O)Nc1ccc(F)c(F)c1)S(=O)(=O)c1cccs1	0%	10	-3%	2	30%	-8%
COc1ccccc1N1CCN(/N=C/c2ccc(Cl)c([N+](=O)[O-])c2)CC1	-6%	55*	336%	43*	64%	-16%
O=C(COC(=O)c1ccccc1Br)Nc1ccc2[nH]c(=O)[nH]c2c1	-10%	.	23%	.	9%	.
Cc1ccc2nc(NC(=O)CCNS(=O)(=O)c3ccc(Br)s3)sc2c1	9%	26*	64%	67	80%	-54%
COC(=O)c1ccc(OCC2c3cc(OC)c(OC)cc3CCN2C(=O)C(C)C)cc1 (stereo unspecified)	34%	.	.	.	.	.
Cc1cc(C)cc(NC(=O)CCc2nc3ccccc3[nH]2)c1	-18%	-1	3.3µM*	-12	5%	10%
O=C(CCCc1ccccc1)NCCC1=CCCCC1	.	27*	108%	20	37%	-9%
CNc1nc(Cl)nc2c1ncn2CC(COC(=O)C(C)(C)C)COC(=O)C(C)(C)C	.	-6	.	-7	.	.
COc1ccc(/C=N/NC(=O)c2ccco2)cc1COc1ccc(F)cc1	1%	8	?	21	9.3µM*	7%
COc1ccc(N2CCN(S(=O)(=O)CCNC(=O)C3CC(=O)N(c4ccccc4)C3)CC2)cc1 (stereo unspecified)	-23%	9	-1%	14	-1%	-5%
SMILES	Sm TGR block	Cycloheximide cs	Pf growth 96h	Shiga inhibitor	Pf growth 48h	NS1 function inh
CCOc1cc(C2NC(=O)N(C)C(C)=C2C(=O)OC)cc(Br)c1O (stereo unspecified)	50µM*	-3	5%	-7	13µM*	-8%
Fc1ccccc1N1CCN(CCCc2ccccc2)CC1	-3%	-3	12µM*	12	0%	1%
COC(=O)c1ccc(COc2ccccc2/C=N/NS(=O)(=O)c2ccc(C)cc2)cc1	13%	-2	?	-10	3%	2%
COCCCn1c(=N)c(C(=O)NCc2cccnc2)cc2c(=O)n3cc(C)ccc3nc21	1%	.	.	.	.	.
CC1CCCC(C)N1C(=O)c1cc(-c2ccco2)on1 (stereo unspecified)	-34%	8	57%	47*	14%	-10%
Cc1cc(Cl)ccc1NC(=O)CCS(=O)(=O)c1ccc2c(c1)CC(C)N2C(=O)C1CC1 (stereo unspecified)	-1%	.	.	.	.	.
Cc1nnc(SCC(=O)Nc2nc3ccccc3s2)n(N)c1=O	-13%	-2	50%	-3	-7%	15%
Cc1ccc(NC(=O)c2ccc3c(=O)n4c(nc3c2)CCC4)cc1F	1%	.	180%	.	136%	.
CCc1ccc(-c2[nH]nc3nc(-c4ccc(OC)cc4)cc(C(=O)NCCCOC)c23)cc1	11%	.	.	.	.	.
O=C(Nc1nc2cc3c(cc2s1)OCCO3)c1ccc([N+](=O)[O-])o1	-1%	48*	8.3µM*	45*	-15%	-3%
c1ccc(-c2csc(Nc3ccccn3)n2)cc1	-7%	60*	76%	82*	200%	-12%
OCCCNc1nc(-c2ccc(Cl)cc2)nnc1-c1ccccc1	1%	20*	3.7µM*	22	?	-38%
COc1ccc(CNC(=O)Cc2c(C)c3cc4c(C)coc4c(C)c3oc2=O)cc1OC	6%	.	.	.	.	.
Cc1cccc(NC(=O)C(=O)NCc2ccccn2)c1	-17%	59*	143%	168*	154%	-5%
O=C(O)c1cc[c]([Hg][Cl])cc1	?	.	5.2µM*	.	5.9µM*	-59%
COc1ccc(OC)c(NC(=O)c2cn(C)c(=O)c3cc(OC)c(OC)cc23)c1	5%	8	-29%	-10	?	-16%
COC(=O)C(O)(c1ccc(N(C)C(=O)OC(C)C)cc1)C(F)(F)F (stereo unspecified)	-7%	10	6%	6	.	5%
CC1=C(c2ccc(Cl)cc2)S(=O)(=O)N=C1N1CCN(c2cccc(C)c2)C(C)C1 (stereo unspecified)	-17%	.	.	.	.	.
CCN1CCN(Cc2nc3c(c(=O)n(C)c(=O)n3C)n2CCCc2ccccc2)CC1	0%	9	.	-4	10%	0%
CC(=O)Nc1ccc2c(c1)CCc1ccccc1-2	-14%	46*	-17%	97*	.	-34%
O=C(CN1C(=O)/C(=C/c2ccco2)SC1=S)NC1CCS(=O)(=O)C1 (stereo unspecified)	20µM*	1	?	-18	22%	10%
O=C(CN1C(=O)CC(c2ccco2)Sc2ccccc21)Nc1ccc(Br)cc1 (stereo unspecified)	-8%	.	.	.	.	.
O=C(c1cccc2cccc(O)c12)N1CCCCC1	40µM*	-6	15%	-6	20%	-105%
CC(=O)c1c(C(C)=O)c(C)n(-c2ccc(C)c(NC(=O)c3ccccc3Cl)c2)c1C	-8%	-2	2.9µM*	-5	?	-13%
